Assay results from PubChem BioAssay AID1159580 (chemical genetic matrix, 2015).
Among all 5,500 compounds or so, about 2,000 (36%) were called active. About 18% were inconclusive and are not listed. Cut-off read from the data, not from the text of the source: active = normalized growth mostly below about 0.91 (no sharp cut-off); inconclusive = no clear call, values can overlap the other calls; inactive = mostly above about 0.92. This is one part of the list.

Assay: chemical genetic growth profiling, strain panel (AID 1159580);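 note: tested at 20 µM; growth read once vehicle control cultures reached saturation at 30 °C; 1 = growth at the plate median or of vehicle wells; lower values mean less growth of the strain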
Conditions: S. cerevisiae deletion strains, growth OD

Measured: normalized growth

CN1[C@@H](CC(=O)c2ccccc2)CCC[C@H]1C[C@H](O)c1ccccc1
inactive: locus YAL040C, strain CLN3, hits give low values 1.01 | locus YCL061C, strain MRC1 (second series), hits give low values 1.01 | locus YDR150W, strain NUM1, hits give low values 1.01 | locus YDR363W, strain ESC2, hits give low values 0.984 | locus YER002W, strain NOP16, hits give low values 1 | locus YGR229C, strain SMI1, hits give low values 0.99 | locus YJR075W, strain HOC1, hits give low values 1.01 | locus YMR263W, strain SAP30, hits give low values 1.01 | locus YNL128W, strain TEP1, hits give low values 1 | locus YNL175C, strain NOP13, hits give low values 1.02 | locus YNL197C, strain WHI3, hits give low values 1.01 | locus YNL224C, strain SQS1, hits give low values 1 | locus YOR083W, strain WHI5 (second series), hits give low values 1.02 | locus YPL241C, strain CIN2, hits give low values 1.01
